# Compound activity from PubChem BioAssay.
# Rows were chosen to be rich in hits. Some 3.2% of all compounds tested hit in one or more screens of this group.
# Tau ThT inhib: tau fibrillization inhibition (ThT binding) | Potency, µM (series often up to 57.4 µM), hits mostly inhibitors | P10636 | recombinant tau K18 P301L, heparin-induced fibrillization, ThT fluorescence | hit rate 2.1% among 270,000; further: nearly all actives have a fitted effect of over 55% in size
#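 K18 P301L tau (15 uM + 0.24 uM Alexa 594-tagged), heparin 20 uM, NaOAc pH 7, 6 h 37 C; ThT 30 uM, 1 h RT, ex 450/em 510 nm.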
# Tau fluor cs: counter-screen for tau fibril formation inhibitors | tau K18 P301L (four-repeat tau fragment) Alexa594 fluorescence, heparin fibrillization | Potency, µM (highest dose often 57.7 µM) | hit rate 0.93% among 280,000 | AID 1463; further: nearly all actives have a fitted effect of over 55% in size
#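 Human K18 P301L tau (15 uM unlabeled plus 0.24 uM Alexa 594-labeled, final) in 100 mM sodium acetate pH 7 was mixed with compound and 20 uM heparin and incubated 6 hr at 37 C.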
# Tau fibril FP: inhibitors of human tau fibril formation; K18 P301L tau heparin fibrillization, Alexa594 FP, 6 h; Potency, µM (titrated, usually from 57.7 µM), actives largely listed as inhibitors; hit rate 0.39% among 280,000; AID 1468; further: nearly all actives have a fitted effect of over 55% in size
#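 Compound effects on tau fibrillization are measured by Alexa 594 fluorescence polarization (ex 555, em 632 nm). K18 P301L tau is used at 15 uM with 0.24 uM labeled tracer, and 20 uM heparin induces aggregation over 6 hr at 37 C.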
# LMNA splice mod: LMNA splicing modulation; HeLa LMNA splicing GFP/RFP minigene ratio, 48 h; Potency, µM (titrated, usually from 46.1 µM), hits mostly inhibitors; hit rate 0.01% among 200,000; AID 1487; active means well fitted inhibition curve with a large enough effect in the signal ratio, with a control signal flat, not every such curve was filed as active; inconclusive means small, poorly fitted or top-dose-only effect, or effect the other way, or a change in a side signal; the % refers to the signal ratio
#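 S3 HeLa stable clones carrying a lamin A-EGFP splicing minigene plus DsRed2 were seeded at 600 cells/well in Opti-MEM with 2% FBS, pin-dosed and incubated 48 h at 37°C. Acumen cytometry (488 nm) gave the GFP/RFP total-intensity ratio.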
# JMJD2E inh: inhibitors of human JMJD2E histone demethylase. Potency, µM (series often up to 57.1 µM), hits mostly inhibitors. hit rate 1.6% among 230,000. JMJD2E catalytic domain, FDH-coupled NADH fluorescence (FDH is formaldehyde dehydrogenase). B2RXH2; active means well fitted inhibition curve with a large enough effect, not every such curve was filed as active; inconclusive means small, poorly fitted or top-dose-only effect, or another doubt; inactive means no such curve, though single readings can be large or run the other way; further: nearly all actives have a fitted effect of over 50% in size
# CBFb-RUNX1 inh: inhibitors of human CBF-beta and RUNX1 interaction; Q01196+Q13951; 230,000 tested, under 10 active; AlphaScreen CBFb-His/RUNX1-biotin binding, biochemical; Potency, µM (top dose mostly 59.8 µM), usual class: inhibitors
# Target sequence (Q01196 whole entry, looked up): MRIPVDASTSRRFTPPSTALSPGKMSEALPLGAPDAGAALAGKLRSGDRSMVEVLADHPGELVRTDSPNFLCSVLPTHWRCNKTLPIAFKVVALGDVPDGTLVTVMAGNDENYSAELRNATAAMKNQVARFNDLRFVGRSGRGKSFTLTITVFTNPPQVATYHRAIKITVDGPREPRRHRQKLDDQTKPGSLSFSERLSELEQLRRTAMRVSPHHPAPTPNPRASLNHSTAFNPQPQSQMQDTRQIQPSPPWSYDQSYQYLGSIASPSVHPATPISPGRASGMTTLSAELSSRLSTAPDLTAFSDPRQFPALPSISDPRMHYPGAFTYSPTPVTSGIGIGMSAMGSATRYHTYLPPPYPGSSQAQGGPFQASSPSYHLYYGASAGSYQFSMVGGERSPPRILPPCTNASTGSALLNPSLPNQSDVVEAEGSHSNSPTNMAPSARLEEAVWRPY
# Target sequence (Q13951 whole entry, looked up): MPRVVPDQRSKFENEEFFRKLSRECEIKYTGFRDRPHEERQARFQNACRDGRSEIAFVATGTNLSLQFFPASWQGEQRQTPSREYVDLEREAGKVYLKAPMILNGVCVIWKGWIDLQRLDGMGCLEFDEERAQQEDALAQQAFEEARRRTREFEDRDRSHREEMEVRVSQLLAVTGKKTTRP
#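 CBF-beta (His) and RUNX1 (biotin), 30 nM each; 20 min preassociation; + compound, 15 min; + beads 50 ng each (Ni, streptavidin), 90 min; RT; AlphaScreen read.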
# Numbers stand for hits; – = inactive; ? = inconclusive; · = no result given; [ ] = remark or other dose. Unless noted, the call rests on the fitted dose curve; in most records, active means well fitted curve in the direction sought with a large enough effect; inconclusive means small, poorly fitted or top-dose-only effect, or another doubt; inactive means no such curve, though single readings can be large; an effect the other way counts as inactive or inconclusive.
SMILES,Tau ThT inhib,Tau fluor cs,Tau fibril FP,LMNA splice mod,JMJD2E inh,CBFb-RUNX1 inh
Cc1ccc(S(=O)(=O)N2CCCCC2)cc1NC(=O)Cc1c[nH]c2ccccc12,–,?,–,–,–,–
COc1ccc(NC(=O)c2ccc(COCC(F)(F)F)cc2)cc1OC,?,–,–,–,–,–
COc1ccc(C2N(c3ccc(C)cc3)CCN2c2ccc(C)cc2)cc1O,?,25.1µM[quencher],–,?,–,–
COc1ccc(OCC(=O)Nc2cccc(-c3nc4ccccc4[nH]3)c2)cc1,?,20µM[quencher],?,–,?,–
O=S(=O)(c1ccc2nc(-c3ccccc3)[nH]c2c1)N1CCN(c2ccc(Cl)cc2)CC1,–,?,?,?,–,–
Cc1nnc(NC(=O)CCN2C(=O)/C(=C\c3ccccc3)SC2=S)s1,?,–,–,·,–,–
C#Cc1ccc2c(c1)C(=O)N(C)Cc1c(C(=O)OCCCOC(=O)c3ncn4c3CN(C)C(=O)c3cc(C#C)ccc3-4)ncn1-2,·,·,·,·,·,–
Cc1ccc(NC(=O)/C(C#N)=C(\N)C(Cl)(Cl)Cl)nc1,25.1µM,–,?,·,?,–
Cc1ccc(S(=O)(=O)N/N=C/c2c[nH]c3ccccc23)cc1,?,?,–,?,–,–
O=C(Nc1ccc(CN2CCOCC2)cc1)c1cc2ccccc2o1,–,–,–,–,–,–
COc1ccc(-c2nc3cnc(N4CCOCC4)nc3n(C3CC3)c2=O)cc1,·,·,·,–,·,·
O=C(N/N=C\c1ccc([N+](=O)[O-])o1)c1cncc(Br)c1,·,–,–,·,–,–
CCOc1ccccc1NC(=O)n1ncc2cc(Cl)ccc21,–,–,–,·,·,·
Cc1ccccc1Cn1c(SCc2ccc(C(=O)NCc3cccs3)cc2)nc2ccncc21,–,–,–,·,·,·
O=C(Cn1c(-c2ccccc2)noc1=O)Nc1ccc(N2CCCCCC2)cc1,–,14µM[quencher],?,–,–,?
N#C/C(=C/c1ccc(N2CCCCC2)o1)C(=O)Nc1ccc(Cl)cc1,?,–,–,?,–,–
Cc1ccc(CSC2=NC(C)(C)Nc3ccccc32)c(C)c1,?,14.1µM[quencher],–,?,·,·
Nc1ccc(N2CCCCCC2)cc1,7.08µM,?,14.1µM,–,?,?
CCOCCCNC(=O)c1ccc(-n2c(-c3ccccc3)cc3c2CCCCC3)cc1,–,?,20µM,–,·,·
Cc1cccc(NCc2ccccc2O)c1C,?,?,–,–,–,–
COc1cc(CNc2ccc3[nH]c(=O)[nH]c3c2)cc(Br)c1OCC(=O)NC(C)(C)C,?,?,–,?,–,–
CCC(C)NC(=O)CSc1nc2n[nH]c(C)c2c(=N)n1-c1ccc(C)c(Cl)c1 (centres undefined),–,–,–,–,·,·
CCOC(=O)c1cc(NC(=O)Nc2ccc(Br)cc2)c(C)nc1C,–,?,18µM,–[9.22 µM],–,–
Cc1ccc(C(=O)N/C(=C\c2ccc(-c3ccc([N+](=O)[O-])cc3)o2)C(=O)NC2CCS(=O)(=O)C2)cc1 (centres undefined),6.31µM,?,–,–,–,–
COc1cccc(N2CC(NC(=O)c3cc(Cl)ccc3OC)CC2=O)c1 (centres undefined),–,–,–,–,·,·
SMILES,Tau ThT inhib,Tau fluor cs,Tau fibril FP,LMNA splice mod,JMJD2E inh,CBFb-RUNX1 inh
Cc1ccc2c(c1)C(c1ccc(F)cc1)N(C(=O)c1ccc(OC(C)C)cc1)CC(=O)N2 (centres undefined),–,–,–,·,·,·
COc1cccc(NC(=O)Nc2cc(-c3cn4cccnc4n3)ccc2OC)c1,?,20µM[quencher],–,·,·,·
NC1(C(=O)O)CCc2cc(P(=O)(O)O)ccc21 (centres undefined),–,–,–,·,·,?
CCCNC(=O)c1ccc(-n2c(-c3ccccc3)cc3c2CCCCC3)cc1,–,?,?,–,·,·
Cc1ccc(Cl)cc1NC(=O)c1ccc2snnc2c1,–,–,–,·,·,·
Cc1ccc(-c2nc(S(=O)(=O)c3ccc(F)cc3)c(N3CCN(c4ccccc4)CC3)o2)cc1,–,–,–,·,·,·
CC(=O)N(C1=C(N2CCOCC2)C(=O)c2ccccc2C1=O)c1ccc(C(=O)O)cc1,14µM,18µM[quencher],?,·,10µM,–
COc1ccc(CCNC(=O)C(=O)NCC(c2cccs2)S(=O)(=O)c2cccs2)cc1 (centres undefined),–,–,–,–,·,·
COC(=O)C1CCN(Cc2ccc(OCCCN3CCN(c4ccc([N+](=O)[O-])cc4)CC3)cc2)CC1,4µM,–,–,·,–,–
O=c1[nH]c(S)c(/C=C2\C=Nc3ccccc32)s1,1.41µM,?,?,·,–,?
O=C(O)/C(=C\c1ccc(-c2ccc(F)cc2)o1)c1ccccc1,?,–,–,–,?,–
COc1cc2c(cc1OC)C1(C)N(CC2)C(C(C)=O)=NN1c1ccc(Cl)cc1 (centres undefined),10µM,?,–,·,?,?
O=S(=O)(Nc1cc(F)ccc1F)c1ccc2[nH]c3c(c2c1)CCCC3,–,11µM[quencher],–,?,·,·
CCCN(CCC)C(=O)Cn1c(=O)n(-c2ccc(CC)cc2)c(=O)c2c3c(sc21)CCC3,–,–,–,·,·,·
CCC(C)Nc1nc(-c2ccc3c(c2)NC(=O)CO3)cs1 (centres undefined),?,?,–,?,–,–
COc1ccc(-c2nc3c(c4c2CC(C)OC4)CN(CCC(C)C)CC3)cc1 (centres undefined),–[11.5 µM],–[11.6 µM],–[11.6 µM],·,·,–[13.1 µM]
CN1C2C=C3C(C#N)=C(N)C(C#N)(C#N)[C@@H](c4cccc(F)c4)[C@@H]3C1CC2 (some centres undefined),20µM,–,?,–,?,–
CN1C(=O)C(CC(=O)O)S/C1=N\N=C\c1ccc(O)cc1O (centres undefined),–,–,–,·,25.1µM,–
CCN1/C(=C\C=C2\C(=O)N(C)C(=S)N2C)Sc2ccccc21,2µM,–,–,–[9.22 µM],–,–
COCCCN1C(=O)/C(=C/c2ccc(CNS(=O)(=O)c3ccccc3)o2)C(C(=O)OC)=C1C,14µM,–,?,–,?,–
C#CC(C)OC(=O)Nc1cccc(Cl)c1 (centres undefined),·,·,·,·,·,–
N#CC(=C(/N)Sc1ccccc1N)/C(C#N)=C(\N)Sc1ccccc1N,14µM,18µM[quencher],·,·,·,·
CCN(CC)C(=O)CSc1nc(N)c(C(=O)Nc2ccc(OC)cc2)s1,–,–,–,–,–,–
O=C(NCCc1ccccc1)c1cc(Sc2cccc(Cl)c2)nc2ccccc12,–,–,–,–,·,·
N#CC1=C(N)OC2=C(CC/C2=C\c2ccccc2Cl)C1c1ccccc1Cl (centres undefined),?,–,–,–,?,–
Cc1cc(C)c2ccc(N)nc2c1O,–,–,–,?,25µM,–
O=C(/C=C\c1ccco1)Nc1ccc(N2CCN(C(=O)c3ccccc3)CC2)cc1,11.2µM,?,–,?,–,–
O=C1CCCC2=C1C(c1ccc(Cl)cc1)C1C(=O)c3ccccc3C1=N2 (centres undefined),16µM,22µM[quencher],–,–,–,?
CC(C)NC(=O)CCCN1C(=O)CCn2nc(-c3cccn3C)cc21,–,–,–,–,·,·
CC(=O)Nc1ccc(Nc2nc3ccc(C)cc3n3nnnc23)cc1,?,?,–,·,·,·
